A short description of experiment [1]: qHTS assay to identify small molecule antagonists of the estrogen receptor alpha (ER-alpha) signaling pathway using the BG1 cell line in the presence of 0.1 nM 17-beta-estradiol - cell viability counter screen (AID 1259241). Further: nearly all actives have a fitted effect of over 40% in size. In outline: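 Live-cell protease activity (CellTiter-Fluor fluorescence, 30 min) was read in the same wells after VM7Luc4E2 cells had been exposed to compounds with 0.1 nM 17beta-estradiol for 22 hr at 37C.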

In experiment [2] the target is Androgen receptor (Homo sapiens) (UniProt P10275). Nature of the experiment: qHTS assay to identify small molecule antagonists of the androgen receptor (AR) signaling pathway using the MDA cell line in the presence of 0.5 nM R1881 (AID 1259243). Further: nearly all actives have a fitted effect of over 50% in size. In outline:
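With R1881 held at 0.5 nM (final), compound effects on MMTV-luciferase expression in MDA-kb2 cells were scored by luminescence after a 16 hr, 37C incubation.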
(qHTS replaces the single test concentration by a dilution series.)

The nature of experiment [3]: qHTS assay to identify small molecule HDAC inhibitors (AID 1259364).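 Further: wild-type HCT-116 cells with endogenous class I/II HDAC activity; top concentration of the series differs between compounds; nearly all actives have a fitted effect of over 45% in size.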 The method, boiled down:
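Screening used wild-type human colon HCT-116 cells incubated overnight, dosed with compounds for 2 hours, and assayed with a homogeneous luminogenic HDAC I/II reagent for 30 minutes at room temperature.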

The nature of experiment [4]: qHTS assay to identify small molecule HDAC inhibitors - cell viability counter screen (AID 1259365). Further: series mostly up to about 92 µM; nearly all actives have a fitted effect of over 50% in size. In outline:
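HCT-116 (wild type), 1,500 cells/well, overnight 37C/5% CO2; compound in DMSO 2hr; CellTiter-Glo 30min RT; luminescence read.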

Experiment [5] in a line: qHTS assay to identify small molecule agonists of the sonic hedgehog signaling (Shh) pathway - cell viability counter screen (AID 1259366). Further: nearly all actives have a fitted effect of over 50% in size. The method, boiled down: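 CellTiter-Fluor fluorescence read-out, 1 hr at 37C, added after 23hr compound exposure. Cells: 3T3 Gli1-Luc, an NIH/3T3 clone with stably integrated Gli1-Luc reporter, plated 4hr before compound.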
Experiment [6] in a line: qHTS assay to identify small molecule agonists of the sonic hedgehog signaling (Shh) pathway (AID 1259368; calls by dose curve;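 further: NIH/3T3-derived 3T3Gli1-Luc cells carrying a stable Gli1-driven firefly luciferase reporter; series mostly up to about 92 µM; nearly all actives have a fitted effect of over 15% in size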). The method, boiled down:
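Hedgehog pathway agonism scored by increased firefly luciferase luminescence in 3T3Gli1-Luc cells treated 24 hr at 37 C; detection used a 30 min room-temperature reagent incubation.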

Experiment [7] is described as follows: qHTS assay to identify small molecule antagonists of the sonic hedgehog signaling (Shh) pathway (AID 1259369; calls by dose curve; further: nearly all actives have a fitted effect of over 45% in size; further: potency means the concentration at half of the fitted maximal effect). In outline:
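NIH/3T3 stable Gli1-Luc clone, 2,000 cells/well, 4hr settle; cpd + conditioned medium 24hr; Luc reagent 30min RT; luminescence.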

Experiment [8] addresses Estrogen receptor beta (Homo sapiens) (UniProt Q92731). Nature of the experiment: qHTS assay to identify small molecule agonists of the estrogen receptor beta (ER-beta) signaling pathway (AID 1259377; active means well fitted activation curve with a large enough effect in the signal ratio in the repeat runs, not every such curve was filed as active; the % refers to the signal ratio; further: potency means the concentration at half of the fitted maximal effect). The method, boiled down:
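Beta-lactamase reporter readout: fluorescence of LiveBLAzer B/G FRET substrate after 2 h at room temperature, following 16 h compound treatment of ER-beta-UAS-bla HEK293T cells at 37C in 2% charcoal-stripped FBS medium.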

The nature of experiment [9]: qHTS assay to identify small molecule agonists of the androgen receptor (AR) signaling pathway in the presence of an antagonist - cell viability counter screen (AID 1259379).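 Further: MDA-kb2 human breast cancer cells carrying an MMTV luciferase reporter; series mostly up to about 92 µM; nearly all actives have a fitted effect of over 25% in size.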 In outline:
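MDA-kb2 viability measured by CellTiter-Fluor fluorescence in the same wells as the luciferase signal; nilutamide 3.0uM final; 15-point compound titration; 16 hr at 37C.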

In experiment [10] the target is Androgen receptor (Homo sapiens) (UniProt P10275). Nature of the experiment: qHTS assay to identify small molecule agonists of the androgen receptor (AR) signaling pathway in the presence of an antagonist (AID 1259381; calls by dose curve; further: nearly all actives have a fitted effect of over 15% in size; further: potency means the concentration at half of the fitted maximal effect). The method, boiled down:
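Luminescent ONE-Glo read, 30min at room temperature, follows 16hr compound exposure (15 concentrations) of MDA-kb2 cells at 37C, 0% CO2, with nilutamide added at 3.0uM final.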

Experiment [11] can be described thus: qHTS assay to identify small molecule antagonists of the estrogen receptor beta (ER-beta) signaling pathway - cell viability counter screen (AID 1259382).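 Further: HEK293T cells carrying ER-beta-UAS-bla reporter stimulated with estradiol; series mostly up to about 92 µM; nearly all actives have a fitted effect of over 55% in size.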 In outline:
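Readout: luminescence, CellTiter-Glo, same wells as bla assay. System: ER-beta-UAS-bla GripTite HEK293T, 2% charcoal-stripped FBS. Exposure: compounds plus 1nM 17-beta-estradiol, 16 hr, 37C.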

For experiment [12], the target named is Estrogen receptor (Homo sapiens) (UniProt P03372). Nature of the experiment: qHTS assay to identify small molecule agonists of the estrogen receptor alpha (ER-alpha) signaling pathway in the presence of an antagonist (AID 1259383; calls by dose curve; further: nearly all actives have a fitted effect of over 15% in size; further: potency means the concentration at half of the fitted maximal effect; on activation: top concentration of the series differs between compounds). In outline:
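Quantitative HTS confirmation: compounds titrated at 15 concentrations onto estrogen-deprived VM7Luc4E2 cells carrying a four-ERE luciferase construct, with ICI-182,780 present at 10.0nM final. Signal is luminescence after 22hr exposure.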

A short description of experiment [13]: qHTS assay to identify small molecule agonists or antagonists of the thyroid stimulating hormone receptor (TSHR) signaling pathway - wild type cell line counter screen (AID 1259384; calls by dose curve). The method, boiled down:
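Counter screen in untransfected Hek293: compounds (15-point titration, triplicate) plus phosphodiesterase inhibitor Ro20-1724 added after 18 h plating; 30 min RT. Intracellular cAMP via competitive d2/cryptate immunoassay, 1 h incubation.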

The target in experiment [14] is Estrogen receptor (Homo sapiens) (UniProt P03372). In words: qHTS assay to identify small molecule antagonists of the estrogen receptor alpha (ER-alpha) signaling pathway using the BG1 cell line in the presence of 0.1 nM 17-beta-estradiol (AID 1259244). Further: nearly all actives have a fitted effect of over 50% in size. In outline:
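Compounds were tested against 0.1 nM (final) 17beta-estradiol in VM7Luc4E2 cells, which express full-length ER-alpha and an ERE-luciferase reporter; luminescence was recorded following 22 h exposure.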

A short description of experiment [15]: qHTS assay to identify small molecule phospholipidosis (PLD) inducers (AID 1259344; active means well fitted curve in the direction sought with a large enough effect; an effect the other way counts as inactive or inconclusive). The method, boiled down:
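Phospholipid accumulation was scored by imaging: fixed, Hoechst-counterstained HepG2 cells stained with LipidTOX Red after 24 h compound exposure at 37 C. Read-outs were pit count and pit intensity per well or per cell, with amiodarone and DMSO controls.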

Experiment [16] can be described thus: qHTS assay to identify small molecule agonists of the estrogen receptor beta (ER-beta) signaling pathway - cell viability counter screen (AID 1259380). Further: nearly all actives have a fitted effect of over 30% in size. The method, boiled down: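 Measured: luminescence from CellTiter-Glo after 30 min at room temperature, added to wells already read for the LiveBLAzer FRET reporter (2 hr substrate); ER-beta-UAS-bla HEK293T cells had 16 hr compound treatment at 37C, 5% CO2.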

Experiment [17] has as its target Thyrotropin receptor (Homo sapiens) (UniProt P16473). In words: qHTS assay to identify small molecule antagonists of the thyroid stimulating hormone receptor (TSHR) signaling pathway (AID 1259385; calls by dose curve; further: nearly all actives have a fitted effect of over 20% in size). The method, boiled down: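 Antagonist mode: compound-treated TSHR-expressing HEK293 cells were stimulated with 1.5 ng/mL TSH (final) in presence of Ro20-1724 for 30 min at RT. HTRF cAMP detection after 1 h; each compound tested at 15 concentrations, triplicate.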

A short description of experiment [18]: qHTS assay to identify small molecule antagonists of the androgen receptor (AR) signaling pathway using the MDA cell line in the presence of 0.5 nM R1881 - cell viability counter screen (AID 1259242). Further: nearly all actives have a fitted effect of over 45% in size. The method, boiled down:
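Concentration-response screen of compounds for toxicity in MDA-kb2 reporter cells: 16 hr at 37C with 0.5 nM R1881, endpoint live-cell protease fluorescence measured in the reporter wells.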

Experiment [19] in a line: qHTS assay to identify small molecule antagonists of the sonic hedgehog signaling (Shh) pathway - cell viability counter screen (AID 1259367). Further: nearly all actives have a fitted effect of over 55% in size. In outline: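 Viability was read by CellTiter-Fluor fluorescence in the same wells, reagent added 23 hr into compound treatment and incubated 1 hr at 37C. The 3T3 Gli1-Luc reporter cells (2,000/well) received conditioned medium after compound and ran 24 hr.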

For experiment [20], the target named is Estrogen receptor beta (Homo sapiens) (UniProt Q92731). Nature of the experiment: qHTS assay to identify small molecule antagonists of the estrogen receptor beta (ER-beta) signaling pathway (AID 1259378; active means well fitted inhibition curve with a large enough effect in the signal ratio in the repeat runs, not every such curve was filed as active; the % refers to the signal ratio). The method, boiled down:
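Antagonist mode: compounds added to beta-lactamase reporter HEK293T ER-beta-UAS cells stimulated with E2 (1nM final), 16 hr at 37C. LiveBLAzer B/G FRET substrate, 2 hours room temperature, fluorescence read-out.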

The values that follow come from PubChem BioAssay (Tox21).

The structures appear in SMILES notation. Results filed as inconclusive are left out. The source made the active and inactive calls. Unless noted, the call rests on the fitted dose curve; in most records, active means well fitted curve in the direction sought with a large enough effect in the repeat runs; inconclusive means weak or mixed curves; inactive means no such curve, though single readings can be large; an effect the other way counts as inactive or inconclusive.
On the % scale 0 is the no-effect control and ±100 the full control effect.

Chain of Thyrotropin receptor (Homo sapiens) (P16473 whole entry, looked up): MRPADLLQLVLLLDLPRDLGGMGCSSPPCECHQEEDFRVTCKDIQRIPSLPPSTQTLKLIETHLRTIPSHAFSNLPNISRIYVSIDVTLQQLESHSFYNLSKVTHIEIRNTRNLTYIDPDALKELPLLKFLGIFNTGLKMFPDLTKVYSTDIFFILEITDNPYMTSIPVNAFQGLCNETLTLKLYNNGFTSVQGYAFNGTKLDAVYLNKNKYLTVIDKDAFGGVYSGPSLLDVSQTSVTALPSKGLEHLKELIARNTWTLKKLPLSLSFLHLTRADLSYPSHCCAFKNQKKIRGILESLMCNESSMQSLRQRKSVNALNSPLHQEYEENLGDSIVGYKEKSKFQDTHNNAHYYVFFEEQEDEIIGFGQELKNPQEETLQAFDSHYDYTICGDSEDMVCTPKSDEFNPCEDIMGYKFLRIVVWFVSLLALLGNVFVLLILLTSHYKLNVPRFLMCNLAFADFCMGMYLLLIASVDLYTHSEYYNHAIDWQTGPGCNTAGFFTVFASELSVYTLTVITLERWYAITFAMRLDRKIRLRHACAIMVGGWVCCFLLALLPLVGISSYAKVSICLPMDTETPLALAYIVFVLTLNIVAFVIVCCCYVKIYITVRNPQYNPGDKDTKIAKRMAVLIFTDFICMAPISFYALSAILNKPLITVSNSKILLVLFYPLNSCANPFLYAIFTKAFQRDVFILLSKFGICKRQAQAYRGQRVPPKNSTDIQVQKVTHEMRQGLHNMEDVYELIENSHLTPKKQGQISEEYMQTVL
Chain of Estrogen receptor beta (Homo sapiens) (Q92731 whole entry, looked up): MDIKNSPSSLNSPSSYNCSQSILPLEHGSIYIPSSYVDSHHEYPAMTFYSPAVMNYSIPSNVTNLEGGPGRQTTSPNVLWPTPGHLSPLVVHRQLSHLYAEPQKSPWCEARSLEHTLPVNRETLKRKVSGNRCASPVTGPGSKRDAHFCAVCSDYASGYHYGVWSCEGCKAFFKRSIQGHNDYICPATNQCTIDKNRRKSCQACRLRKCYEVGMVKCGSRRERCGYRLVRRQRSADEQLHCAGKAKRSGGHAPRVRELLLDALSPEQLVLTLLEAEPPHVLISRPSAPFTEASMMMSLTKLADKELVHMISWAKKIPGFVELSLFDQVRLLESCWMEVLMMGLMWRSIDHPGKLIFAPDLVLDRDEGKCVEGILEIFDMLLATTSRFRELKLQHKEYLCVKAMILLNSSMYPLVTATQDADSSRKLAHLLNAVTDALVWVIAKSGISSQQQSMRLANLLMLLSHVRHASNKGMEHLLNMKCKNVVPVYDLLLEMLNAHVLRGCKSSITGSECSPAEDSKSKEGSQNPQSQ
Chain of Androgen receptor (Homo sapiens) (P10275 whole entry, looked up): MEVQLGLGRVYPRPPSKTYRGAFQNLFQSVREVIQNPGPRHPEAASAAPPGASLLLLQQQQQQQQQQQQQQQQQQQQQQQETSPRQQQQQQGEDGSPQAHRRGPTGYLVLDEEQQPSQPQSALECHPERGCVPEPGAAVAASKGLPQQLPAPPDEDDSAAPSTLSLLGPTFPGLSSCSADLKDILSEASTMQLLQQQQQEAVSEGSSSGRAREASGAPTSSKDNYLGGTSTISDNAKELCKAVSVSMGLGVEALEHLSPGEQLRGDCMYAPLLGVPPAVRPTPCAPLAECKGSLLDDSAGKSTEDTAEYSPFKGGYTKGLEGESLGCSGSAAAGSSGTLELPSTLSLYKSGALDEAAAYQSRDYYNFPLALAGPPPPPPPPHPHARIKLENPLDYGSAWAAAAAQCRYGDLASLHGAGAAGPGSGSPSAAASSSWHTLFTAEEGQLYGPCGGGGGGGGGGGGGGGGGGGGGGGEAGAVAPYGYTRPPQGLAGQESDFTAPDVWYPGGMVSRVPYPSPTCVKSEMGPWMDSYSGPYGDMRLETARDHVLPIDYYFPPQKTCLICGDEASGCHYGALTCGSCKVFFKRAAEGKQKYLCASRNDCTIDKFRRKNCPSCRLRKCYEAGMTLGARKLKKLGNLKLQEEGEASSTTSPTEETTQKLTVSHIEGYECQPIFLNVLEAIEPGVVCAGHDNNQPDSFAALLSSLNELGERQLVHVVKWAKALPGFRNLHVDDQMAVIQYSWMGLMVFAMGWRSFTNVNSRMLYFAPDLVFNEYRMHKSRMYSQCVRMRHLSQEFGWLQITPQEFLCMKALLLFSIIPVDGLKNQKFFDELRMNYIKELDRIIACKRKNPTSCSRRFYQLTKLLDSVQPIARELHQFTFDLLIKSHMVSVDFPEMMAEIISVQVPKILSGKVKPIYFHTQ
Chain of Estrogen receptor (Homo sapiens) (P03372 whole entry, looked up): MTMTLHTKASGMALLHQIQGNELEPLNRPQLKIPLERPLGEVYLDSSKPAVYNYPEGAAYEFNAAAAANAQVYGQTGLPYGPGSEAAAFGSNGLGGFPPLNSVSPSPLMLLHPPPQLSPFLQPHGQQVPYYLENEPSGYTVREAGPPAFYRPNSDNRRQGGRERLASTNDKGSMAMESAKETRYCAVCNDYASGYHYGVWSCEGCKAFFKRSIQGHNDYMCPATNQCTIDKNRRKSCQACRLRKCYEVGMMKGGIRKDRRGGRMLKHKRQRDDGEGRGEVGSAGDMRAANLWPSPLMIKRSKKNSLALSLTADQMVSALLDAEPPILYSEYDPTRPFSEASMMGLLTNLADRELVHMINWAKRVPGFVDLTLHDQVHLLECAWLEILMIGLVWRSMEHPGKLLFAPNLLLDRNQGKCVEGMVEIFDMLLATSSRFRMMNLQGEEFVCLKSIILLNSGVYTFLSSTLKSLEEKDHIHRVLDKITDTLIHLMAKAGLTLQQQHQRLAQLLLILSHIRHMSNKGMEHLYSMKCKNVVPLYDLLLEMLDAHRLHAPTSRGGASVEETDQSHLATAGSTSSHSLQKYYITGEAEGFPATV

For `CCC(=O)O[C@@H]1C=C2CCC3C(CCC4(C)C3CC[C@@H]4OC(=O)CC)C2CC1` (stereo partly specified), the Potency entry in [1], in [2], in [3], in experiment [4], in experiment [5] and in experiment [6] was “inactive” throughout. For the same compound, the Potency result in [7], in experiment [9] and in experiment [11] was “inactive” each time. Also, the Potency in experiment [8] is 298 nM (active); in experiment [10], 188 nM (active); in experiment [12] it was 531 nM (active). In [13], the call was inactive.
Turning to `CCCC[N+]1(C)[C@@H]2CC(OC(=O)[C@H](CO)c3ccccc3)C[C@H]1[C@@H]1O[C@@H]12` (stereo partly specified), the Potency result in experiment [1], in experiment [14], in [3], in [4], in experiment [5] and in experiment [6] was “inactive” in each case. Besides, the Potency entry in [7], in experiment [9], in [16], in [11], in [12] and in experiment [17] was “inactive” throughout. For the same compound, the call in experiment [15] and in experiment [13] was inactive.
Turning to `CCCCCCCCCCCCN=C(N)N`, the activity change, negative = cytotoxicity is 2.27% [at 3.27 µM] (inactive) in experiment [1], -3.51% [at 3.27 µM] (inactive) in experiment [4], -9.57% [at 3.27 µM] (inactive) in experiment [9] and -18.7% [at 3.27 µM] (inactive) in experiment [11]. The viability change, negative = cytotoxic in experiment [18] was -1.29% [at 3.26 µM] (inactive); in [5] it was 23.3% [at 3.27 µM] (inactive); in experiment [19], 1.35% [at 3.27 µM] (inactive). For the same compound, the activity change, negative = inhibition is 5.66% [at 3.27 µM] (inactive) in [3] and 0.876% [at 3.27 µM] (inactive) in experiment [17]. For the same compound, the activity change in experiment [6] is 0.488% [at 3.27 µM, stronger effect = higher value] (inactive). In addition, the Potency in experiment [7] was 671 nM (active). In addition, the cAMP activity change in [13] was 1.76% [at 3.27 µM] (inactive).
Take `CCCN(CCC)c1c([N+](=O)[O-])cc(C(C)C)cc1[N+](=O)[O-]`: the Potency result in [1], in experiment [18], in experiment [4], in experiment [5], in [19] and in [6] was “inactive” in each case. Moreover, the Potency result in experiment [7], in experiment [8], in experiment [20], in experiment [9], in experiment [16] and in [11] was “inactive” in each case. For the same compound, the Potency entry in experiment [12] and in experiment [17] was “inactive” each time. Further, in experiment [13], the result was inactive.
Regarding `OCC1CO1` (stereo unspecified), the Potency result in experiment [1], in experiment [18], in experiment [3], in [4], in [5] and in experiment [19] was “inactive” in each case. Also, the Potency entry in experiment [6], in [7], in [16], in experiment [11] and in [12] was “inactive” throughout.
As for `CCCBr`, the Potency entry in experiment [1], in experiment [18], in [3], in experiment [4], in experiment [5] and in experiment [6] was “inactive” in each case. For the same compound, the Potency entry in [7], in experiment [9], in experiment [16], in experiment [11] and in experiment [12] was “inactive” in each case. Moreover, in experiment [13], the call was inactive.
Regarding `O=C(N[C@H]1CN2CCC1CC2)c1ccc2c(c1)OCCO2`, the Potency entry in [1], in [2], in experiment [3], in [4], in experiment [19] and in experiment [6] was “inactive” each time. The Potency result in experiment [7], in experiment [8], in [20], in experiment [9], in experiment [16] and in experiment [10] was “inactive” throughout. Further, the Potency result in [11] and in experiment [17] was “inactive” in each case. In addition, the call in [13] was inactive.
In the case of `CCC1(CC)C(=O)NC(=O)NC1=O`, the Potency entry in experiment [1], in experiment [14], in experiment [3], in experiment [4], in [5] and in [19] was “inactive” each time. Also, the Potency entry in [6], in experiment [7], in [8], in [20], in [16] and in experiment [11] was “inactive” each time. Moreover, the Potency result in [12] is “inactive”. For the same compound, the compound was classed as inactive in experiment [15].
In the case of `CCCCC(CC)COC(=O)c1c(Br)c(Br)c(Br)c(Br)c1C(=O)OCC(CC)CCCC` (stereo unspecified), the Potency result in experiment [1], in experiment [18], in experiment [4], in experiment [5], in experiment [19] and in experiment [6] was “inactive” each time. Besides, the Potency entry in experiment [7], in experiment [8], in [20], in [9], in experiment [16] and in [11] was “inactive” throughout. In addition, the Potency entry in [12] and in experiment [17] was “inactive” throughout. Besides, in experiment [13], the outcome was inactive.
